Measured values published in PubChem BioAssay (EPA / NIEHS).
Active and inactive are the calls of the source. Rule for the calls: active = hit-call score of the fitted dose curve at least 0.9, where 1 is the maximum; inactive = score below 0.9.

Experiment: ATG_GLI_CIS: Attagene CIS-FACTORIAL HepG2 Assay for human Zinc Finger Protein GLI1 (AID 2282945)
Details: HepG2, Attagene cis-factorial reporter mRNA, GLI element; actives raise or lower the signal
Experimental: ATG_CIS is a cell-based, multiplexed-readout assay that uses HepG2, a human liver cell line, with measurements taken at 24 hours after chemical dosing in a 24-well plate.ATG_GLI_CIS is one of 52 assay component(s) measured or calculated from the ATG_CIS assay. It is designed to make measurements of mRNA induction, a form of inducible reporter, as detected with fluorescence intensity signals by Reverse transcription polymerase chain reaction (RT-PCR) and Capillary electrophoresis technology.Data from the assay component ATG_GLI_CIS was analyzed into 1 assay endpoint. This assay endpoint, ATG_GLI_CIS, was analyzed with bidirectional fitting relative to DMSO as the negative control and baseline of activity. Using a type of inducible reporter, measures of mRNA for gain or loss-of-signal activity can be used to understand the reporter gene at the transcription factor-level as they relate to the gene GLI1. Furthermore, this assay endpoint can be referred to as a primary readout, because this assay has produced multiple assay endpoints where this one serves a reporter gene function. To generalize the intended target to other relatable targets, this assay endpoint is annotated to the dna binding intended target family, where the subfamily is zinc finger.
Human liver HepG2 cells are transiently transfected with multiple reporter transcription units (MRTUs) in 6-well plates using FuGene 6 reagent (Roche; 3 ml FuGene/1 mg DNA). The MRTU constructs are regulated by a cis-regulating element (promoter). […] A major difference between the CIS and TRANS system is that in CIS activities of endogenous TFs are measured, whereas the TRANS assay evaluates changes in activities of exogenous, chimeric NR-Gal4 proteins. […] At the end of 24 hour incubation, total RNA was isolated using TriZol reagent (Invitrogen). The isolated RNA is then reverse-transcribed using oligo(dT) primer and Mo-MLV reverse transcriptase (Invitrogen) with DNAse I (Ambion) treatment for 30 min. The one-tenth of the produced cDNA was amplified by PCR using Taq DNA polymerase (Invitrogen) and two reporter sequence-specific primers. The PCR products were fluorescently labeled by primer extension with 6-arboxyfluorescein (6-FAM) 5'-labeled reporter sequence-specific primer (2 min at 95 C, 20 s at 68 C and 10 min at 72 C) and these products were digested with 5U of HpaI (New England Biolabs) for 2h at 37 C. The fragments were purified using Qiaquick PCR columns (Qiagen), analyzed on an ABI 3130xL genetic analyzer (Applied Biosystems) with peak positions identified by using a set of X-rhodamine (ROX)-labeled MapMarker1000 molecular weight standards (BioVentures). The raw capillary electrophoresis data was processed using Attagraph software (Attagene).

outcome, inactive:
CC1(C)S[C@@H]2[C@H](NC(=O)[C@H](N)c3ccccc3)C(=O)N2[C@H]1C(=O)O
COC(=O)CCSCCC(=O)OC
C1=CCC=C1
OCCOCCOCCOCCOCCO
CCOC(=O)c1ccccc1
O=C(O)Cc1c[nH]c2ccccc12
NC(=O)c1ccc([N+](=O)[O-])cc1Cl
CC/C=C\CC/C=C/C(OCC)OCC
CCO[Si](CCCN)(OCC)OCC
CCC(=O)OCc1ccc(OC)cc1
Cc1cc(O)cc(C)c1Cl
O=C(C(=O)c1ccccc1)c1ccccc1
CCCCCC1CCCC(=O)O1 (stereo not given)
CCO[Si](OCC)(OCC)c1ccccc1
C=CCOCC(CC)(CO)COCC=C
Clc1ccc(Sc2cc(Cl)c(Cl)cc2Cl)cc1
O=C1NC(=O)C2CC=CCC12 (stereo not given)
CC[N+](CC)(CC(=O)Nc1c(C)cccc1C)Cc1ccccc1 (tested in a mixture with another compound)
CC(=O)OC(C)(C)Cc1ccccc1
CCOc1ccc2c(c1)C(C)CC(C)(C)N2 (stereo not given)
COC(=O)c1ccccc1
CCCCCCCCCCCCCC
CC/C=C\CCO
O=S(=O)(O)c1cccc2ccccc12
O=[N+]([O-])c1ccccc1C(F)(F)F
CN(C)CCCN1c2ccccc2CCc2ccc(Cl)cc21
c1cc[c]([Bi]([c]2ccccc2)[c]2ccccc2)cc1
O=C1CCCCCCCCCCCCCC1
COc1c2occc2cc2ccc(=O)oc12
CCCCCC[C@@H](O)C/C=C\CCCCCCCC(=O)O
Oc1cccc2ccccc12
CCCOCCC
COC(=O)[C@]1(C)CCC[C@@]2(C)[C@H]1CC=C1C=C(C(C)C)CC[C@@H]12
CCOC(=O)CC(=O)OCC
CC=CC(=O)O
OCCN(CCO)c1cccc(Cl)c1
Sc1nc2ccccc2s1
CC1=C(CC(=O)O)c2cc(F)ccc2/C1=C\c1ccc(S(C)=O)cc1 (stereo not given)

AC50, active:
CCCCCCCCCCCCCCCCCC[N+](C)(C)C 43.6 µM
Oc1ccc(Cl)cc1C1CCCC1 43.1 µM
